This note sets out measurements from PubChem BioAssay AID624483 (NMMLSC, 2012).

The campaign covered roughly 360,000 compounds. About 11,000 (3.1%) were called active. Inconclusive results (about 2%) are left out. Rule as the data show it: active = fluorescence intensity above about 16000; inconclusive = no clear call, values can overlap the other calls; inactive = below that. Many of the other results were omitted from the sample, so actives are more common in it than they were.

The assay can be described thus: compound fluorescence in toxin protease inhibitor counterscreen, primary screen, artefact control for toxin protease inhibitor project, biochemical, multiplex microsphere, HTS (AID 624483). As to conditions: compound autofluorescence counterscreen, microsphere flow cytometry; active compounds read high. A general note: Counterscreens check selectivity or assay interference.
As to `COc1cc(C2C(C(=O)OCCC#N)=C(C)NC3=C2S(=O)(=O)c2ccccc23)cc(OC)c1OC` (stereo unspecified), the fluorescence intensity is 9630 (inactive).

Take `CN(C)c1ccc(C(CC(=O)O)C(=O)O)cc1` (stereo unspecified): the fluorescence intensity is 1950 (inactive). The same measure for `O=C(/C=C\NCC(=O)c1ccccc1)c1ccccc1`: 21800 (active); for `CCOc1ncccc1C(=O)N(C)CC(=O)Nc1ccc(F)cc1`: 2630 (inactive). In the case of `Cc1ccccc1OCc1nnc(SCC(=O)N2c3ccccc3Sc3ccc(Cl)cc32)o1`, the fluorescence intensity was 20200 (active). The same measure for `COc1ccc(-n2ncc3c(N4CCCc5ccccc54)ncnc32)cc1`: 11300 (inactive); for `COc1cc(NC(=O)c2cc(-c3ccc(F)cc3OC(C)C)n[nH]2)cc(OC)c1OC`: 3570 (inactive).

For `CCOc1ccccc1C1C(C(=O)OC)=CN(C)C=C1C(=O)OC`, the fluorescence intensity was 19700 (active).

For `CCCNC(=O)C1(C)CCCN(Cc2cccc(C(F)(F)F)c2)C1` (stereo unspecified), the fluorescence intensity is 3060 (inactive).

Take `NS(=O)(=O)c1ccc(CCNC(=O)COC(=O)COc2cccc(C(F)(F)F)c2)cc1`: the fluorescence intensity is 4060 (inactive).

For `C(=N/N1CCN(c2ccccc2)CC1)/c1cccs1`, the fluorescence intensity is 23100 (active).

Regarding `CCn1c(Cc2cccs2)nnc1SCC(=O)c1ccc(C)cc1`, the fluorescence intensity is 23000 (active). The result for `Cc1ccc(Nc2c(F)c(F)c(F)c(F)c2C(=O)O)c(C)c1` reads 3820 (inactive).

As for `CC1(C(=O)NCc2ccc3c(c2)OCO3)CCN1CCc1ccccc1` (stereo unspecified), the fluorescence intensity is 3940 (inactive). Take `CCCN(CCC)C(=S)Nc1cc(C(=O)OC)ccc1C(=O)OC`: the fluorescence intensity was 2240 (inactive). In the case of `CC(O)(c1cccc(F)c1)c1nc(-c2ccc3c(c2)OCO3)cs1` (stereo unspecified), the fluorescence intensity was 3850 (inactive). The result for `COc1ccccc1CCNC(=O)c1cnccn1` reads 16600 (active). The same measure for `CCCCc1ccc(S(=O)(=O)NC(=O)C2(C)CCN2C(=O)c2c(C)noc2C)cc1` (stereo unspecified): 2860 (inactive); for `Cc1ccc(NS(=O)(=O)c2cc3c(cc2Br)NC(=O)CO3)cc1C`: 2960 (inactive). For the compound `COc1ccc(S(=O)(=O)N2CCCCCC2)cc1NC(=O)Cc1ccc(OC)c(OC)c1`, the fluorescence intensity was 3920 (inactive). Turning to `O=C(NCc1ccc2c(c1)OCO2)C1CCCN(S(=O)(=O)c2cccs2)C1` (stereo unspecified), the fluorescence intensity was 5650 (inactive). For `CCOc1ccc(NC(=S)N2CCCCCC2)cc1`, the fluorescence intensity was 4120 (inactive).

As to `Cc1ccc(-c2noc(CC(c3ccccc3)c3ccccc3)n2)cc1`, the fluorescence intensity is 4240 (inactive). With `COC(=O)[C@]12CCCCC=C1N(Cc1ccccc1)C(=O)[C@H](CC(=O)NCc1ccc(C)o1)C2`, the fluorescence intensity was 5960 (inactive). With `CC(C)CCC(C)NC(=O)c1ccc2nccnc2c1` (stereo unspecified), the fluorescence intensity was 4050 (inactive). The result for `CC(C)(C)NC(=O)C(=O)NCc1ccncc1` reads 2060 (inactive).

With `OCCNc1nc(Nc2ccc(Cl)c(Cl)c2)nc2ccccc12`, the fluorescence intensity is 3890 (inactive). `O=C(CCC(=O)NNc1nc2ccccc2c2nc(-c3ccccc3)nn12)NCCCN1CCCC1=O`: the fluorescence intensity was 2420 (inactive). Turning to `COc1ccc(/C=N/n2nnnc2N)cc1OC`, the fluorescence intensity is 4170 (inactive). The same measure for `Cc1c(C(=O)NCc2ccc(C#N)cc2)sc(=O)n1Cc1ccc(C(=O)N(C)C)cc1`: 4330 (inactive); for `Cc1cc(C(=O)COc2ccc(Br)cc2F)c(C)n1C1CC1`: 4210 (inactive); for `COc1cccc(C(=O)NNC(=O)c2ccccc2Br)c1`: 16700 (active). As for `OCCN1CCN(c2ncnc3c2ncn3[C@H]2CN(Cc3ccco3)C[C@@H](CO)O2)CC1`, the fluorescence intensity is 2940 (inactive). `COC(=O)C(C)Oc1ccc2c(-c3cccc([N+](=O)[O-])c3)cc(=O)oc2c1` (stereo unspecified): the fluorescence intensity was 21200 (active). The same measure for `COc1ccc(-c2cc(C(=O)N3CCN(c4ccc(F)cc4)CC3)no2)cc1`: 6330 (inactive); for `CC(C)c1nc(-c2ccccn2)no1`: 21700 (active); for `CCCN1Cc2cccc(C(=O)Nc3ccc(S(=O)(=O)N4CCCCCC4)cc3)c2C1=O`: 10600 (inactive). On to `CCOC(=O)C1=C(CNC2CCCCC2)NC(=O)NC1c1cc(C)ccc1C` (stereo unspecified), for which the fluorescence intensity was 4280 (inactive).

For the compound `COc1ccc(OC)c(C(=O)c2ccc(C(=O)O)cc2)c1`, the fluorescence intensity was 16800 (active). The result for `Cc1cnc(NC(=O)C2CCCC2)s1` reads 3280 (inactive). On to `CC1C/C(=N/NC(=O)c2cccs2)CC(C)(C)C1` (stereo unspecified), for which the fluorescence intensity was 23000 (active). As to `CN(C)/C=C/C(=O)c1cnc2sccn2c1=O`, the fluorescence intensity was 4610 (inactive). Consider `CC1(C)CC(=O)C=C(NCCCN2CCCC2=O)C1`, for which the fluorescence intensity is 10600 (inactive). In the case of `CC1(C)OC(=O)C2=C(C[C@@H](C3CCCC3)O[C@@H]2c2ccc(Cl)cc2)O1`, the fluorescence intensity is 6120 (inactive). For `CC(NC(=O)CN(C)S(=O)(=O)c1ccc(F)cc1)C1CC2CCC1C2` (stereo unspecified), the fluorescence intensity was 3360 (inactive). In the case of `CCCCOc1ccc(-c2nnc(-c3ccco3)o2)cc1`, the fluorescence intensity is 21200 (active). On to `CC1(C(=O)NS(=O)(=O)c2ccc(C#N)cc2)CCN1C(=O)c1ccc(C2CCCCC2)cc1` (stereo unspecified), for which the fluorescence intensity was 3450 (inactive).

In the case of `CS(=O)(=O)C1=NN2C(=N)/C(=C\c3ccc(OCCOc4ccccc4)cc3)C(=O)N=C2S1`, the fluorescence intensity is 3680 (inactive).

As for `COc1ccc(N2CCN(C(=O)CCc3nc(-c4ccc(C)cc4)no3)CC2)cc1`, the fluorescence intensity was 3440 (inactive). For `O=C(NCc1ccccc1Cl)C1CCN(S(=O)(=O)c2cccc3nonc23)CC1`, the fluorescence intensity was 3550 (inactive). Consider `Cc1ccc(S(=O)(=O)/N=S(\C)C(C)C)cc1` (stereo unspecified), for which the fluorescence intensity was 2730 (inactive). Turning to `COc1cccc(N(CC(=O)N2CCc3ccccc3C2)S(C)(=O)=O)c1`, the fluorescence intensity is 22900 (active). The same measure for `O=C(NCc1cccnc1)c1cc(C2CCCCN2C(=O)CCc2ccccc2)on1` (stereo unspecified): 3910 (inactive). On to `O=C(NCc1ccccc1Cl)C1CCN(S(=O)(=O)N2CCOCC2)CC1`, for which the fluorescence intensity was 5690 (inactive). The same measure for `O=C(NN=Cc1ccccc1O)C(=O)NN=Cc1ccccc1O`: 3880 (inactive); for `Nc1c(N(Cc2ccco2)C(=O)c2cccc(F)c2)c(=O)[nH]c(=O)n1Cc1ccccc1`: 6060 (inactive). For the compound `COC(=O)c1nc2n(n1)C(c1ccc([N+](=O)[O-])cc1)C(C(=O)Nc1ccc(Cl)cc1)=C(C)N2` (stereo unspecified), the fluorescence intensity is 2390 (inactive). The result for `Cc1ccc(-n2c(=O)c(C#N)cc3c(=O)n4ccccc4nc32)cc1C` reads 24200 (active); that for `COCCOC1CCN(C(=O)c2ccc(OC)c(OC3CCN(C(C)C)CC3)c2)CC1`, 5660 (inactive). As for `Cc1ccc(S(=O)(=O)N2CCN(C(=O)Cn3c(=O)cnc4ccccc43)CC2)c(C)c1`, the fluorescence intensity is 5660 (inactive). On to `Cn1c(NCc2cccnc2)nc2cc(-c3ccc(F)cc3)sc2c1=O`, for which the fluorescence intensity was 2810 (inactive). In the case of `Cc1ccc(S(=O)(=O)NCCC(=O)NCc2ccc(Cl)cc2)cc1C`, the fluorescence intensity was 4140 (inactive). Turning to `O=c1[nH]c(=O)n(Cc2ccco2)c2c1C(C(F)(F)F)(C(F)(F)F)N=C(c1ccco1)N2`, the fluorescence intensity was 24800 (active). As for `Cc1ccc(N)cc1-n1c(C)ccc1C`, the fluorescence intensity is 9500 (inactive). Take `COc1ccc(CNc2nc(NCc3ccc(OC)cc3)c3ncn(C4CCCC4)c3n2)cc1`: the fluorescence intensity was 4490 (inactive). The same measure for `Cc1cc(C)cc(NC(=O)CSCc2cnn(-c3ccccc3)c2-n2cccc2)c1`: 3720 (inactive). Consider `Cc1nc(N)[nH]c(=O)c1Oc1cccc(C(F)(F)F)c1`, for which the fluorescence intensity was 6010 (inactive). With `NC(=O)C1CCN(CC(O)CSc2ccc(F)cc2)CC1` (stereo unspecified), the fluorescence intensity is 3520 (inactive). The same measure for `Cc1cc2ccccn2c1C(=O)c1cccc(F)c1`: 3460 (inactive); for `Cc1ccc(S(=O)(=O)NC(C)C(=O)Nc2ccccc2C(=O)N2CCCC2)cc1` (stereo unspecified): 3260 (inactive).

For the compound `O=C(NCCCN1CCOCC1)c1ccc([N+](=O)[O-])cc1[N+](=O)[O-]`, the fluorescence intensity is 4500 (inactive). For `CN(C)c1nc(N)nc(Cn2nnc(-c3ccc(C(F)(F)F)cc3)n2)n1`, the fluorescence intensity is 5180 (inactive). Turning to `C=CCNCCCCOc1ccccc1`, the fluorescence intensity is 2600 (inactive). Take `COCCn1c(SCc2nc3cc(OC)c(OC)cc3c(=O)[nH]2)nnc1-c1ccncc1`: the fluorescence intensity was 3550 (inactive). For `CNc1nc2c(C)cccn2c(=O)c1C=Nc1ccc(OC)cc1`, the fluorescence intensity was 4140 (inactive).

In the case of `Cc1ccc(SCC2=NNC(=O)C2)cc1`, the fluorescence intensity is 22700 (active).

As to `Cn1cnnc1Sc1ccc(S(C)(=O)=O)cc1[N+](=O)[O-]`, the fluorescence intensity was 3290 (inactive).

Turning to `Clc1ccc(C[n+]2cc(-c3ccccc3)n3c2CCC3)cc1`, the fluorescence intensity was 3590 (inactive). Consider `CCCNC(=O)C1(C)CCN(C(=O)c2ccc(F)cc2Cl)C1` (stereo unspecified), for which the fluorescence intensity is 2840 (inactive).

As for `Cc1nc2ncnn2c(C)c1CCC(=O)N1CCN(C(=O)c2ccco2)CC1`, the fluorescence intensity is 23100 (active).

Turning to `CCOC(=O)C1CCN(C(=O)Nc2cccc(OC)c2)CC1`, the fluorescence intensity was 3130 (inactive).

Turning to `CCc1cc(=O)oc2cc(C)cc(OC(C)C(=O)O)c12` (stereo unspecified), the fluorescence intensity is 22000 (active). The result for `O=C(CC(NCCN1CCOCC1)C(=O)O)Nc1cccc(Cl)c1` (stereo unspecified) reads 3410 (inactive); that for `COC(=O)c1ccc2nc(-c3ccc(OC)c(OC)c3)c(Cc3ccccc3)n2c1`, 4370 (inactive). Take `COc1ccc(S(=O)(=O)Nc2c(C)n(C)n(-c3ccccc3)c2=O)cc1`: the fluorescence intensity was 16100 (active). Regarding `C=CC[C@@H](Cc1ccc(F)cc1)C(=O)OC[C@H]1CCCN1C(=O)[C@H](CC=C)CC(=O)N(CCO)Cc1ccccc1`, the fluorescence intensity was 3800 (inactive).

For `Cc1onc(-c2c(F)cccc2Cl)c1C(=O)OCC(=O)N1C(C)CCCC1C` (stereo unspecified), the fluorescence intensity is 3180 (inactive). The same measure for `Cc1cc2ncn(CCCCOc3ccccc3)c2cc1C`: 17400 (active); for `O=C1C2(c3ccccc3)CN(CCCO)CC1(c1ccccc1)CN(CCCO)C2`: 10600 (inactive). `Nc1ccc(SCCN2C(=O)c3ccccc3C2=O)cc1`: the fluorescence intensity was 19900 (active). The result for `O=C(COc1ccc(Cl)cc1Cl)N/N=C/c1ccccn1` reads 5790 (inactive). Consider `CC(C)(C)Nc1c(N)c(=O)oc2ccccc12`, for which the fluorescence intensity was 17700 (active). Take `CCOC(=O)C1CCCN(C(=O)c2cc(-c3cccs3)oc2C)CC1` (stereo unspecified): the fluorescence intensity is 2870 (inactive). Consider `COc1ccc([N+](=O)[O-])cc1N(CC(O)CN(CC(C)C)CC(C)C)S(=O)(=O)c1ccc(C)cc1` (stereo unspecified), for which the fluorescence intensity was 3790 (inactive). `CC1(Oc2ccc(Cl)cc2)CCN(Cc2csc3ccccc23)C1` (stereo unspecified): the fluorescence intensity was 3910 (inactive).

As for `CCNC(=O)C1(C)CCN(Cc2ccc(C(=O)OCC)o2)C1` (stereo unspecified), the fluorescence intensity is 4060 (inactive).
